# Test results taken from PubChem BioAssay AID485314 (National Center for Advancing Translational Sciences (NCATS), 2010).
# In all, about 340,000 compounds went through this assay and about 4,500 (1.3%) were called active. Where a call stands in place of a potency, no number is given. About 5% were inconclusive and are not listed. The sample holds actives, similar compounds and a random draw of the others, so the mix is not that of the screen. Calls follow the shape of the dose curve; as a rule, active = well fitted inhibition curve with a large enough effect; inconclusive = small, poorly fitted or top-dose-only effect, or another doubt; inactive = no such curve, though single readings can be large or run the other way.
# Target: DNA polymerase beta (Homo sapiens) (UniProt P06746)
# Assay: qHTS Assay for Inhibitors of DNA Polymerase Beta
# Conditions: Pol beta primer extension/strand displacement, fluorescence kinetic; series mostly up to 114 µM
# Summary of the method: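 Pol beta (10 nM) and compounds were preincubated 15 min at room temperature, then 50 nM substrate (final) started primer extension/strand displacement. Reads were taken at 0 and 10 min; concentration-response data were fitted to a four-parameter Hill equation.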
# Potency is read from the fitted curve at half-maximal effect.
row,Compound,Potency
1,COc1ccc(Cl)cc1-n1c(CCC(=O)O)ccc1-c1ccc(C)cc1,inactive
2,O=C(Nc1ccccc1)/C(=C\c1ccco1)NC(=O)c1ccco1,inactive
3,CS(=O)(=O)c1ccc2c(c1)SC1=NC(=O)/C(=C/c3ccco3)C(=N)N12,31.6 µM (active)
4,CCC(=O)N1c2ccccc2CC1C(=O)N1CCN(c2cccc(OC)c2)CC1 (configuration not stated),inactive
5,O=C1CCCC(O)=C1N=Nc1ccc(S(=O)(=O)N2CCOCC2)cc1,inactive
6,CC(C)c1ccc(Cn2c(COc3ccccc3)nc3ccccc32)cc1,inactive
7,COc1cc(C(=O)OC2CCOC2=O)c([N+](=O)[O-])cc1OC (configuration not stated),inactive
8,Cc1cccc(-n2c(C)cc(/C=N\NC(=O)c3cccs3)c2C)c1,inactive
9,O=C(CCS(=O)(=O)c1ccc(Br)cc1)NCCc1ccc(Cl)cc1,39.8 µM (active)
10,Cc1ccccc1C(=O)Nc1nnc(S(=O)(=O)N(C)c2ccc(Cl)cc2)s1,inactive
11,CC(C)(C)c1ccc(C(=O)NCC(c2ccco2)S(=O)(=O)c2ccc(F)cc2)cc1 (configuration not stated),inactive
12,Cc1cc(=O)oc2cc(OCC(=O)Nc3nnc(C4CC4)s3)ccc12,inactive
13,Cc1ccc(/C=C/C(=O)Nc2ccc([N+](=O)[O-])c(NC(=O)/C=C/c3ccc(C)o3)c2)o1,11.2 µM (active)
14,Cc1cccc(N2CCN(C(=O)c3oc(=O)c4ccccc4c3-c3ccccc3)CC2)c1C,inactive
15,CCC(=O)Nc1cccc(C(=O)OCc2cc(=O)n3nc(CC)sc3n2)c1,inactive
16,C/C(=N\Nc1ncc(Cl)cc1Cl)c1ccc(S(=O)(=O)NCc2ccco2)cc1,inactive
17,COc1cccc2c(C)c(C(=O)O)[nH]c12,50.1 µM (active)
18,COc1ccccc1CNc1ccc(-c2nc(-c3ccccc3C)no2)cc1[N+](=O)[O-],inactive
19,CCC(=O)Nc1ccc2nn(-c3ccc(F)cc3)nc2c1,inactive
20,Cc1ccc(CN2CCC(CNC(=O)c3cnn(-c4ccccc4Cl)c3C3CCN(C(=O)OC(C)(C)C)CC3)CC2)cc1,inactive
21,CCCS(=O)(=O)N1CCC(n2c(C(F)(F)F)nc3cccnc32)CC1,inactive

row,Compound,Potency
1,CC(/C=N/NC(=O)c1cc(-c2ccc3ccccc3c2)n[nH]1)=C\c1ccco1,12.6 µM (active)
2,Cc1ccc(NC(=O)CCCn2c(=O)c3cccn3c3ccccc32)cc1Cl,inactive
3,COc1ccc(CNC(=O)c2nnn(CC(=O)Nc3cc(C)cc(C)c3)c2N)cc1,10 µM (active)
4,CCN(Cc1ccccc1)S(=O)(=O)c1ccc2c(c1)CCCN2C(C)=O,inactive
5,S=C(NCc1ccc2c(c1)OCO2)NCc1ccco1,inactive
6,Cc1ccc(C(=O)NNC(=O)c2cccs2)cc1,inactive
7,Cc1cccc(Cn2c(CN3CCC(C(=O)NCc4ccccc4Cl)CC3)cc3ccccc32)c1,inactive
8,CCn1c2c(c(=O)n3ncc(C(=O)N4CCN(c5ccccc5)CC4)c13)CN(Cc1ccc(OC)cc1)CC2,inactive
9,C=CCn1c(CSc2nc3ccccc3s2)nnc1SCC(=O)NCc1ccco1,39.8 µM (active)
10,COc1cccc(S(=O)(=O)NCc2ccc(C(=O)NCc3ccccn3)cc2)c1,inactive
11,O=C(COc1ccccc1)OCc1cc(=O)n2nc(-c3cccs3)sc2n1,31.6 µM (active)
12,CCN1CCN(C(c2ccc(C)cc2)c2c(O)cc(C)n(Cc3ccco3)c2=O)CC1 (configuration not stated),inactive
13,CC(=O)Nc1ccc(NC(=O)CCCc2nc(-c3ccc(C(C)(C)C)cc3)no2)cc1,inactive
14,COc1ccc2oc(C(=O)NCC(Cc3ccccc3)N(C)C)c(C)c2c1 (configuration not stated),inactive
15,O=C(/C=C/c1cn(CC(O)CN2CCc3ccccc32)c2ccccc12)c1ccc(Br)cc1 (configuration not stated),inactive
16,Cc1ccc(-n2nc3ccc(NC(=O)/C=C/c4ccco4)cc3n2)cc1C,44.7 µM (active)
17,CN=C1S/C(=C\c2ccc(Sc3ccc(Cl)cc3)o2)C(=O)N1C,inactive
18,Cc1ccc(OCCn2c(CNc3ccccc3C)nc3ccccc32)cc1,inactive
19,COc1cccc(CNC(=O)CCC(=O)N2CC3CCCN3c3ccccc32)c1 (configuration not stated),inactive
20,COc1ccc(NC(=O)C(=O)NCc2ccco2)cc1,inactive
21,Cc1cc(C)nc(N2CCN(c3ncnc4c3oc3ccccc34)CC2)n1,inactive

row,Compound,Potency
1,Cc1ccc(OCC(=O)NCCCNC(=O)c2ccco2)cc1C,inactive
2,CCOC(=O)c1ccc(NC(=O)Cn2c(=O)cc(C)c3c(C)nn(-c4cccc(F)c4)c32)cc1,inactive
3,CC(C)c1ccc(S(=O)(=O)Nc2ccc(O)c(Sc3nc4ccccc4s3)c2)cc1,inactive
4,CCC(CC)c1nnc(NC(=O)/C=C/c2ccco2)s1,inactive
5,COc1ccc(-c2nc(Cn3c(=O)cc(C)c4c(C)nn(-c5ccccc5)c43)c(C)o2)c(OC)c1,inactive
6,Cc1ccc(CNC(=O)CCc2c(C)nn(-c3ccc(N4CCCC4)nn3)c2C)cc1,inactive
7,COc1ccc(-c2nn(-c3ccccc3)cc2/C=C2/SC(=S)N(CCCC(=O)O)C2=O)c(C)c1,inactive
8,Cc1nn2c(=O)cc(COC(=O)c3ccccc3NC(=O)COc3ccccc3C)nc2s1,inactive
9,Cc1ccc(NC(=O)C(=O)NCc2ccco2)c(C)c1,inactive
10,COc1ccccc1OCCOc1ccc(/C=N/n2cnnc2)cc1,44.7 µM (active)
11,CC1=CCC2C(=O)N(c3cccc(C(=O)NC(C)c4ccccc4)c3)C(=O)C2C1 (configuration not stated),39.8 µM (active)
12,Cc1nn(-c2ccc(N3CCCCC3)nn2)c(C)c1CCC(=O)NCc1ccc(F)cc1,inactive
13,O=C(CSc1ccc(-c2ccco2)nn1)Nc1cccc(F)c1,inactive
14,O=C(NC1CCCCC1)C1CCCN(S(=O)(=O)c2cccs2)C1 (configuration not stated),inactive
15,COc1cccc(-n2cc(C(=O)NCc3cccc(Cl)c3)c3ccccc3c2=O)c1,inactive
16,O=C(CC1N=C2c3ccccc3N=C(SCc3ccccc3Cl)N2C1=O)NCc1ccco1 (configuration not stated),12.6 µM (active)
17,COc1ccc(C(=O)/C=C/c2ccc(-c3ccccc3)cc2)cc1CSCC(=O)O,inactive
18,Cc1c(C)c2ccc(OCC(=O)N3CCC(C(=O)O)CC3)c(C)c2oc1=O,inactive
19,CCCCOc1ccc(CN2C(=O)C(=O)c3cc(Br)cc(C)c32)cc1OC,inactive
20,O=C(NCCc1ccc(Cl)cc1)c1ccc2c(c1)N(Cc1ccc(F)cc1)C(=O)CS2,inactive
